Only some compounds are listed: those with a hit (about 2.6% of all), similar ones and a draw of the others.
eIF4H inh: inhibitors of RNA binding by human eIF4H. Q15056. hit rate 0.94% among 290,000. eIF4H fluorescence polarization binding assay. inhibition, % at 35 µM;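 further: calls also rest on retests at 20 µM and on dose response follow-up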
PABP1 MLLE inh: blocks PAM2 peptide binding to the PABP1 MLLE domain; hit rate 0.36% among 360,000; GST-MLLE / FITC-PAM2 fluorescence polarization; P11940; inhibition, % at 20 µM; AID 588489; in the data active means inhibition above about 35%, passing the limit was not always enough;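 further: plate controls were DMSO wells with GST-MLLE for no effect and wells lacking GST-MLLE protein for full effect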
PHOSPHO1 block: blocks human PHOSPHO1 phosphatase activity; Q8TCT1; recombinant PHOSPHO1, absorbance phosphatase assay; inhibition, % at 13.3 µM; hit rate 1.1% among 290,000; in the data active means inhibition above about 60%
APOBEC3A inh: human APOBEC3A DNA deaminase inhibition; hit rate 0.41% among 330,000; inhibition, % at 20 µM; AID 493011; recombinant A3A, FAM/TAMRA ssDNA deamination fluorescence;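 active means at least 40% inhibition at 20 µM here, with at most 30% in a related deaminase screen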;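 further: plate controls were A3A with DMSO for no effect and wells lacking A3A enzyme for full effect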
Target sequence (P31941 whole entry, looked up): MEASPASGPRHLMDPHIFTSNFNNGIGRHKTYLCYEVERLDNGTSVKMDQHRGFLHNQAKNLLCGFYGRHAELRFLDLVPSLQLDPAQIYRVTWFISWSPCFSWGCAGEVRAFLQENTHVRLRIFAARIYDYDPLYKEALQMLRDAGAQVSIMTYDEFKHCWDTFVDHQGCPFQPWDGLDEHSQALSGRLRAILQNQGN
PABP polyA inh: blocks human PABP binding to poly(A) RNA | P11940 | fluorescence polarization | calls only at 35 µM | hit rate 1% among 290,000;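 further: calls also rest on retests at 20 µM and on dose response follow-up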
A3G deaminase: blocks human APOBEC3G single-stranded DNA deamination. recombinant A3G, ssDNA deamination FAM/TAMRA fluorescence. inhibition, % at 20 µM. hit rate 0.28% among 330,000;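 active means inhibition of at least 40% at 20 µM, with no more than 30% in the related APOBEC3A deaminase screen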;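 further: plate controls were DMSO wells with A3G for no effect and wells lacking A3G enzyme for full effect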
* hit, by the source's call; i = inactive; ? = inconclusive; · = no result given; + = active, no number. Unless noted, how the calls were made is not given here.

SMILES	eIF4H inh	PABP1 MLLE inh	PHOSPHO1 block	APOBEC3A inh	PABP polyA inh	A3G deaminase
Cc1ccc(S(=O)(=O)NNC(=O)c2cccs2)c(C)c1	-4	-4	7	0	i	-5
Cc1cccc(NC(=O)c2ccc3c(c2)C(=O)N(Cc2cccnc2)C3=O)c1C	9	11	43	2	i	-1
COc1ccc(CC(=O)NCC2CCCN(Cc3cccc(SC)c3)C2)cc1 (stereo not given)	-15	5	61*	-3	i	2
Cc1ccc(Nc2nnc(SCC(=O)NCCN3C(=O)CSC3=O)s2)cc1C	-3	-83	3	-5	+	-11
COC(=O)[C@@H](NC(=O)c1ccc(OC2CCN(Cc3ccccn3)CC2)cc1)C(C)C	3	-2	60*	1	i	-3
c1ccc2c(c1)CCCN2Cc1nnc2n1CCCCC2	61*	78	23	-1	+	4
CC1=CC(=O)C(Sc2ccc(C)cc2)=CC1=O	·	35*	·	·	·	·
Cc1cc(C)c(S(=O)(=O)N2CCN(CCN3C(=O)c4cccc5cccc(c45)C3=O)CC2)cc1[N+](=O)[O-]	9	·	-7	·	i	·
COc1ccc(NS(=O)(=O)c2ccc(NC(=S)NC(=O)c3cccc(F)c3)cc2)nn1	-2	38*	11	-1	i	-6
Cc1ccc(CN2CCN(/N=C/c3ccc(C(=O)O)cc3)CC2)cc1	85*	1	-38	-1	i	0
Cc1cc(NC(=O)CSCC(=O)N(C)Cc2ccc(Cl)c(Cl)c2)no1	29	-3	33	0	+	-5
Cc1ccc(S(=O)(=O)N2CCCCC2C(=O)N2CCN(C)CC2)cc1 (stereo not given)	6	36	62*	-7	i	-5
CN(C)/N=C/C=C1\CCC/C(=C/c2cccs2)C1=O	23	-78	-4	1	i	-1
COc1cc2cc3c(N)c(C(=O)NCc4ccco4)sc3nc2cc1OC	82*	4	72*	-1	+	4
O=C(CSc1ncc(-c2ccc(F)cc2)[nH]1)NCc1ccco1	4	20	74*	12	i	3
CN1CCN(NC(=O)CN2C(=O)S/C(=C\c3c(Cl)cccc3Cl)C2=O)CC1	8	41*	22	0	i	-7
COc1ccc(OCc2cc(C(=O)N(C)C3CCOC3)no2)c(Cl)c1 (stereo not given)	-1	7	27	-1	i	-5
O=[N+]([O-])c1ccc(C2=NN(c3ccccc3)C(c3ccco3)C2)cc1 (stereo not given)	104*	-95	22	·	+	·
O=C(NCCC1CCCCN1S(=O)(=O)c1ccccc1)C(=O)NCc1ccncc1 (stereo not given)	·	6	·	-2	·	-11
Cc1cccc(C2Nc3cccc4cccc(c34)N2)c1	53*	-6	-5	2	i	4
CCCCn1c(SCC(=O)Nc2ccc(NC(C)=O)cc2)nc2ccccc2c1=O	-9	-8	36	-6	i	-8
COCc1cc(C)nc(OCC(=O)N/N=C/c2ccco2)c1C#N	10	-4	-12	6	i	-5
CC(=O)N1C(=O)/C(=C2\SC(=S)N(c3c(C)n(C)n(-c4ccccc4)c3=O)C2=O)c2ccccc21	-3	47*	-32	·	i	·
Cn1c2ccccc2c2cc(/C=N/NC(=O)c3cc(O)ccc3O)ccc21	86*	-1	0	74	+	48
COc1ccc(Nc2cccccc2=O)cc1	6	6	62*	6	i	-5
SMILES	eIF4H inh	PABP1 MLLE inh	PHOSPHO1 block	APOBEC3A inh	PABP polyA inh	A3G deaminase
Nc1c(Cl)cc(N=Nc2ccccc2)cc1Cl	·	3	·	·	·	·
Nc1c(C(=O)NCC2CCCO2)sc2nc3c(c(-c4ccco4)c12)CC/C3=C\c1ccco1 (stereo not given)	110*	-34	0	·	i	·
CCOC(=O)c1c(S(=O)(=O)N2CCN(c3ccc(C(C)=O)cc3)CC2)c(C)n(C)c1C	-10	-12	55	-4	i	-7
COC(=O)[C@]1(Cc2ccccc2)N[C@H](c2ccc(-c3cc(C(C)=O)cs3)cc2)[C@@H]2C(=O)N(C)C(=O)[C@@H]21	·	1	·	1	·	-4
CC(C)(C)c1ccc(-c2csc(NNC3=NCCCCC3)n2)cc1	-8	15	45	2	i	-2
COc1ccc([N+](=O)[O-])cc1NCc1ccccc1C	-4	6	60*	0	i	1
COc1ccc(-c2ccc(SCC(=O)NCc3ccco3)nn2)cc1OC	2	23	0	5	i	-5
CC[N+](C)(CC)CCOC(=O)C(O)(c1ccccc1)C1CCCCC1 (stereo not given)	-9	3	-4	3	i	19
CCOC(=O)C1CCN(C(=O)CCC2CCCC2)CC1	4	-1	-6	-2	i	1
O=C(CCC(=O)NNC(=O)c1ccc(Cl)cc1Cl)NCc1ccccc1	·	-3	·	-6	·	-6
Cc1cc(C(=O)Nc2nncs2)oc1C	12	-14	14	-3	i	-1
CCN1CCN(S(=O)(=O)c2ccc(Cl)c(C(=O)N(C)C3CCCCC3)c2)CC1	·	-1	·	·	·	·
CCCCN(C)S(=O)(=O)c1ccc(C(=O)Nc2nnc(-c3ccco3)o2)cc1	10	13	-1	0	i	-3
Cc1ccc(Nc2ccc([N+](=O)[O-])cn2)cc1Cl	-1	-17	9	0	i	-1
C=CC(=O)Nc1ccc(N(C)c2ccnc(Nc3ccc(N4CCN(C)CC4)cc3)n2)cc1	·	-23	·	1	·	26
COc1ccc(CN(C)c2ncnc3sccc23)c(OC)c1OC	1	-10	32	-6	i	-3
O=[N+]([O-])c1cccc(COc2cccc(CN3CCCCC3)c2)c1	·	-2	·	·	·	·
COC(=O)C1CCN(CC(=O)Nc2sc3c(c2C#N)CCC3)CC1	13	-6	-11	0	i	-6
CCCCC(=Nc1ccc(N)cc1)C1=C(O)C(C(=O)OC)C(C)(C)CC1=O (stereo not given)	42*	8	3	-4	+	-4
CCCCc1c(C)nc2ccccc2c1SCCC(=O)O	9.8*	-2	-37	0	i	-9
COC(=O)c1c(-c2ccco2)csc1NC(=O)C1CC=CCC1C(=O)O (stereo not given)	85*	-9	40	10	+	0
COc1ccc(-c2cc(C(=O)Nc3ccc(C)c(C)c3)no2)cc1	-5	6	61*	1	i	-4

Assay outcomes as filed in PubChem.
